Laboratory results: PubChem BioAssay AID504329 (Southern Research Specialized Biocontainment Screening …, 2011)
About 1,000 (0.29%) of roughly 340,000 compounds were called active. No stated cut-off is given here; in the data, inconclusive means inhibition above about 27% without an active follow-up result; inactive means below that. A selection follows. Potency and affinity values are given separately.

assay: NS1A inhibition, H1N1 influenza, cell based functional assay (AID 504329); conditions: percent inhibition, at 12.5 µM, active compounds read high

| Compound | inhibition |
| --- | --- |
| Cc1cc(C)n(Cc2ccc(C(=O)Nc3cccc(Br)c3)o2)n1 | 26.6% (inactive) |
| O=C(C[n+]1ccc(C(=O)N/N=C/c2ccc(O)cc2)cc1)c1ccccc1 | 2.67% (inactive) |
| O=C(N/N=C/C1C(c2ccccc2)C1(Cl)Cl)c1cccc(Br)c1 (stereo not given) | -5.72% (inactive) |
| O=C1C(Cc2ccc(O)cc2)NC(=S)N1c1ccccc1 (stereo not given) | 2.29% (inactive) |
| O=C(N/N=C/c1coc2ccccc2c1=O)c1cc(Br)c(O)c(Br)c1 | -7.78% (inactive) |
| C=CCN1C(=O)/C(=C\c2ccc(C)cc2)N=C1SCC(=O)NCCC | -5.98% (inactive) |
| C/C(=N\NC(=O)c1ccn(C)n1)c1cccc(NC(=O)c2ccncc2)c1 | 10.3% (inactive) |
| COC(=O)C1=C(O)CSC1=Nc1ccc(C)cc1 | -6.3% (inactive) |
| CCc1nn2cc(C(=O)c3ccccc3O)cnc2c1-c1ccc(F)cc1 | 14.5% (inactive) |
| O=[N+]([O-])c1ccc(/C=C/c2ccc3cccc(O)c3n2)cc1 | -0.58% (inactive) |
| O/N=C/c1ccc2cccc(O)c2n1 | 1.88% (inactive) |
| CCOc1ccc(OCCC(=O)NNC(=O)c2ccccc2Cl)cc1 | -2.63% (inactive) |
| CCN(CC)CCNC(=O)c1cc(Sc2nnc(C)s2)nc2ccccc12 | -9.1% (inactive) |
| COc1cc2[nH]c(=O)n(Cc3ccc(C(=O)NCCCN4CCC(C)CC4)cc3)c(=O)c2cc1OC | 4.01% (inactive) |
| COc1ccc(N(CC(=O)NCc2ccc(Cl)cc2)S(=O)(=O)c2c(C)noc2C)cc1 | 6.25% (inactive) |
| OC(CNCC(c1ccc(Cl)cc1Cl)c1c[nH]c2ccccc12)c1ccccc1 (stereo not given) | 5.5% (inactive) |
| NCC(c1ccc(Cl)cc1Cl)c1c[nH]c2ccccc12 (stereo not given) | 7.89% (inactive) |
| CC[C@]12C(=O)N(C)C[C@H]([C@@H]3C(=O)N(Cc4ccccc4)C(=O)[C@@H]31)N2C(=O)c1ccc(Br)cc1 | 1.57% (inactive) |
| Cn1c(N=Nc2ccccc2)nc2ccccc21 | 3.98% (inactive) |
| CN(C)c1ccc(N=Nc2nc3ccccc3n2C)cc1 | -12.4% (inactive) |
| Cc1ccc(CNc2nc3ccccc3n2C)cc1 | -2.51% (inactive) |
| Cc1ccc(NCc2nc3ccccc3n2C)c(C)c1 | 1.58% (inactive) |
| C=CCn1c(C(O)c2ccccc2)nc2ccccc21 (stereo not given) | -2.4% (inactive) |
| COC(=O)c1ccccc1NC(=O)c1cccc(NC(=O)C(C)C)c1 | -5.47% (inactive) |
| Cc1ccc(Cl)c2c1NC(=O)C2(O)CC(=O)c1ccccc1O (stereo not given) | 1.71% (inactive) |

| Compound | inhibition |
| --- | --- |
| Cc1nn(Cc2ccc(F)cc2)c(Cl)c1/C=N/NC(=O)c1cccnc1 | 3.93% (inactive) |
| CCCCNC(=O)C1CCCN1S(=O)(=O)c1cccc2nsnc12 (stereo not given) | -12.3% (inactive) |
| O=c1c2c(-c3ccccc3)csc2ncn1/N=C/c1c2ccccc2cc2ccccc12 | 5.97% (inactive) |
| Cc1ccc(C=Nc2ccc(N(C)C)cc2)o1 | 22.3% (inactive) |
| CN(C)c1ccc(C=Nc2ccc(N(C)C)cc2)cc1 | 26.9% (inactive) |
| CN1C(C(=O)NCCc2cccs2)CC2Cn3c(nc4cc5ccccc5cc43)C21 (stereo not given) | 1.77% (inactive) |
| CSc1cccc(CN2CCN(CCc3ccccc3)C(CCO)C2)c1 (stereo not given) | -1.46% (inactive) |
| O=C(c1cc(-c2ccccc2Cl)on1)N1CCN(C(=O)c2ccco2)CC1 | 9.97% (inactive) |
| CN(CCO)c1cc(N2CCN(C(=O)c3ccco3)CC2)c2nonc2c1[N+](=O)[O-] | -1.02% (inactive) |
| O=C(c1ccco1)N1CCN(C2=NS(=O)(=O)c3ccccc32)CC1 | -26.1% (inactive) |
| O=C(c1ccco1)N1CCN(CCCCN2C(=O)c3ccccc3C2=O)CC1 | -6.16% (inactive) |
| COc1ccc(C)cc1-n1nnnc1SCc1csc(C)n1 | -0.01% (inactive) |
| O=C(Cc1ccc2c(c1)OCCO2)Nc1cc(C(F)(F)F)ccc1N1CCOCC1 | -15.4% (inactive) |
| O=C(CC(O)(CC(=O)OCc1ccccc1)C(=O)OCc1ccccc1)OCc1ccccc1 | 10.3% (inactive) |
| O=C1/C(=C\c2cccc(O)c2O)SC(=S)N1Cc1ccccc1 | 11.5% (inactive) |
| O=C1/C(=C/c2ccc(O)c([N+](=O)[O-])c2)SC(=S)N1Cc1ccccc1 | 8.28% (inactive) |
| O=C(c1ccncc1)C12CN3CN(CN(C3)C1)C2 | -2.7% (inactive) |
| COc1cc(/C=N\NC(=O)CN2CCOCC2)ccc1OCC(=O)Nc1ccc(C)c(C)c1 | 0.68% (inactive) |
| C/C(=N\N1CCN(Cc2ccc(Cl)cc2)CC1)c1ccc([N+](=O)[O-])cc1 | 1.56% (inactive) |
| CC(c1ccccn1)C(C)(O)C(C)c1ccccn1 (stereo not given) | -2.07% (inactive) |
| CC(O)(Cc1ccccn1)Cc1ccccn1 | 3.66% (inactive) |
| COc1ccccc1N1CCN(Cc2ccc(OC)c(OC)c2OC)CC1 | 0.22% (inactive) |
| COc1ccccc1N1CCN(Cc2cc3c(cc2Br)OCCO3)CC1 | 3.4% (inactive) |
| COc1ccccc1N1CCN(Cc2cccc(OC)c2OC)CC1 | -12% (inactive) |
| COc1ccccc1N1CCN(Cc2cccc(OC)c2O)CC1 | 0.66% (inactive) |

| Compound | inhibition |
| --- | --- |
| Cc1onc(COc2ccccc2O)c1Br | -2.44% (inactive) |
| Cc1cccc(NC(=O)C2CCCN(S(=O)(=O)c3ccc4[nH]c(=O)ccc4c3)C2)n1 (stereo not given) | 5.77% (inactive) |
| CC(C)C(NC(=O)c1ccc(C(C)(C)C)cc1)C(=O)NC1=NCCS1 (stereo not given) | 8.12% (inactive) |
| CN(C)c1ccc(-c2cc(O)c3ncccc3c2)cc1 | 21.2% (inactive) |
| Oc1cncc(-c2cccnc2)c1 | -6.57% (inactive) |
| c1cncc(-c2cnc3ccccc3c2)c1 | -4.39% (inactive) |
| c1cc(-c2ccncc2)ccn1 | -1.52% (inactive) |
| CC1(c2nnc(-c3ccc(Cl)cc3)o2)CC(c2c(Cl)cccc2Cl)=NO1 (stereo not given) | -2.35% (inactive) |
| Cc1ccc(NC(=S)NCc2ccccc2)c(C)c1 | -7.15% (inactive) |
| O=C(Cc1ccccc1)Nc1cc(C(=O)c2ccccc2)ccc1N1CCOCC1 | -3.63% (inactive) |
| COc1ccc(C(=O)NCCNc2nc3ccc(C)cc3cc2C#N)cc1 | -6.86% (inactive) |
| CN(CC1CCCN(CCc2ccc(Cl)cc2)C1)C(=O)CC(F)(F)F (stereo not given) | -8.18% (inactive) |
| Cc1ccc(CNC(=O)C2CCC(=O)N(CCc3ccc(Cl)cc3)C2)s1 (stereo not given) | -10% (inactive) |
| COc1ccc(C(=O)NC(C)CCCC(C)(C)O)cc1OC1CCN(C(C)=O)CC1 (stereo not given) | -0.26% (inactive) |
| Clc1ccc(-c2noc(COc3ccccc3)n2)cc1 | -0.74% (inactive) |
| C/C(=N\NC(=O)C(c1ccccc1)c1ccccc1)c1ccccn1 | -11.5% (inactive) |
| C/C(=N/NC(=O)CNC(=O)c1ccccn1)c1ccc([N+](=O)[O-])cc1 | -5.71% (inactive) |
| CCOc1ccc(C(=O)NCCN2CCCCC2)c(OCC)c1 | -19.7% (inactive) |
| Cc1ccc(NC(=O)CN(C)C(=O)c2ccc(NS(=O)(=O)c3ccc4[nH]c(=O)[nH]c4c3)cc2)cc1 | 2.9% (inactive) |
| O=C(COC(=O)C12CC3CC(CC(O)(C3)C1)C2)NC(=O)NCc1ccco1 | -3.4% (inactive) |
| O=c1[nH]c(=S)[nH]c2scc(-c3ccc(Br)cc3)c12 | -20.7% (inactive) |
| CCn1c(C)nc2cc(C(=O)N/N=C/c3cccc(OC)c3O)ccc21 | 5.9% (inactive) |
| CCn1c(C)nc2cc(C(=O)N/N=C/c3cccc(O)c3O)ccc21 | 0.31% (inactive) |
| O=C(O)c1cc(-c2cccc3ccccc23)nc2ccccc12 | -1.69% (inactive) |
| O=C(O)c1cc(-c2ccccc2)nc2ccccc12 | 1.29% (inactive) |

| Compound | inhibition |
| --- | --- |
| COc1ccc(C(=O)N2CCN(c3ncccn3)CC2)cc1[N+](=O)[O-] | -14.3% (inactive) |
| O=C(NC(=S)Nc1ccc2oc(-c3ccncc3)nc2c1)c1ccccc1F | 1.17% (inactive) |
| O=C(N/N=C/c1c[nH]c2ccccc12)c1ccc(Cl)cc1 | 3.88% (inactive) |
| c1ccc(-c2cnc(-c3ccccc3)nn2)cc1 | 10% (inactive) |
| c1ccc(-c2nnc(-c3ccccn3)s2)nc1 | -1.25% (inactive) |
| c1ccc(-c2nc(-c3ccccn3)nc(-c3ccccn3)n2)nc1 | 7.93% (inactive) |
| Clc1ccc(OCc2nc(-c3ccccn3)n[nH]2)cc1 | 6.94% (inactive) |
| Clc1ccc(-c2cnc3ccccc3n2)cc1 | -9.76% (inactive) |
| c1ccc(-c2nc3ccccc3[nH]2)nc1 | 13.8% (inactive) |
| c1ccc(-c2ccncc2)nc1 | -0.28% (inactive) |
| c1ccc(-c2nn[nH]n2)nc1 | -11.7% (inactive) |
| COc1ccc(C(C)=O)cc1CN(c1ccccc1OC)S(=O)(=O)c1cccs1 | 13.1% (inactive) |
| Cc1cc(C)nc(SCc2ccc(C(=O)N/N=C/c3ccco3)cc2)n1 | -4.36% (inactive) |
| CCCNS(=O)(=O)c1cccc(C(=O)NC2CCCc3ccccc32)c1 (stereo not given) | -1.43% (inactive) |
| Cc1ccc(C)c(SCC(=O)NC2CCS(=O)(=O)C2)c1 (stereo not given) | -12.1% (inactive) |
| CCCCCCCCNC(=O)c1cnccn1 | -8.66% (inactive) |
| c1ccc(-c2nc(-c3ccccn3)no2)cc1 | -0.45% (inactive) |
| Nc1nc(N)nc(-c2ccccc2-c2nc(N)nc(N)n2)n1 | 21.3% (inactive) |
| Nc1nc(N)nc(-c2ccccc2O)n1 | 1.67% (inactive) |
| CSc1nncc(-c2ccccc2)n1 | -2.08% (inactive) |
| c1ccc(-c2n[nH]c(-c3ccccn3)n2)cc1 | -0.5% (inactive) |
| c1ccc(-c2ccccn2)nc1 | -0.49% (inactive) |
| c1cc(-c2n[nH]c(-c3ccncc3)n2)ccn1 | -1.91% (inactive) |
| c1ccc(-c2nc3ccccc3nc2-c2ccccn2)nc1 | 0.35% (inactive) |
| CCN(CC)S(=O)(=O)c1ccc(N2CCOCC2)c(NC(=O)COc2ccccc2C)c1 | -22.8% (inactive) |
